Inconclusive results are not listed. The source made the active and inactive calls. Rule for the calls, unless noted: active = hit-call score of the fitted dose curve at least 0.9, where 1 is the maximum; inactive = score below 0.9.
Columns and labels:
[1] = ATG_TCF_b_cat_CIS: Attagene CIS-FACTORIAL HepG2 Assay for human T-Cell-Factor with beta-catenin (TCF/b-cat) (AID 2282965); conditions: HepG2 TCF/beta-catenin cis-reporter transcription, actives raise or lower the signal
Procedure, shortened: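 Endogenous TCF/LEF activity read as reporter transcript level via RT-PCR and capillary electrophoresis fluorescence in transfected HepG2, 24 h exposure; gain or loss of signal fitted against DMSO controls.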

[2] = ATG_TAL_CIS: Attagene CIS-FACTORIAL HepG2 Assay for human TAL Basal Promoter (AID 2282966); conditions: HepG2 Attagene cis-factorial TAL promoter reporter; actives raise or lower the signal;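 note: background control endpoint measuring basal TAL promoter reporter mRNA not a specific factor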
Procedure, shortened: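 RT-PCR plus capillary electrophoresis quantifies reporter mRNA induction in transiently transfected HepG2 cells after 24 h chemical treatment. DMSO serves as negative control and baseline for bidirectional fitting.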

[3] = ATG_TGFb_CIS: Attagene CIS-FACTORIAL HepG2 Assay for human Transforming Growth Factor (TGF) (AID 2282967); conditions: HepG2 Attagene CIS TGFb reporter, mRNA transcription; actives raise or lower the signal
Procedure, shortened: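 Readout: fluorescently labeled reporter cDNA fragments resolved by capillary electrophoresis after RT-PCR. Transfected HepG2 cells dosed for 24 h; endogenous TF activity at TGFB1-linked cis element; gain or loss fitted relative to DMSO.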

[4] = molecular target: Estrogen receptor (Homo sapiens) (UniProt P03372); test: ATG_ERa_TRANS: Attagene TRANS-FACTORIAL HepG2 Assay for human Estrogen Receptor alpha (ERa) (AID 2282970; active = hit-call score of the fitted dose curve at least 0.9, where 1 is the maximum); conditions: HepG2 Attagene TRANS ERa GAL4 reporter, mRNA
Chain of Estrogen receptor (Homo sapiens) (P03372 whole entry, looked up, the tested form may be a part): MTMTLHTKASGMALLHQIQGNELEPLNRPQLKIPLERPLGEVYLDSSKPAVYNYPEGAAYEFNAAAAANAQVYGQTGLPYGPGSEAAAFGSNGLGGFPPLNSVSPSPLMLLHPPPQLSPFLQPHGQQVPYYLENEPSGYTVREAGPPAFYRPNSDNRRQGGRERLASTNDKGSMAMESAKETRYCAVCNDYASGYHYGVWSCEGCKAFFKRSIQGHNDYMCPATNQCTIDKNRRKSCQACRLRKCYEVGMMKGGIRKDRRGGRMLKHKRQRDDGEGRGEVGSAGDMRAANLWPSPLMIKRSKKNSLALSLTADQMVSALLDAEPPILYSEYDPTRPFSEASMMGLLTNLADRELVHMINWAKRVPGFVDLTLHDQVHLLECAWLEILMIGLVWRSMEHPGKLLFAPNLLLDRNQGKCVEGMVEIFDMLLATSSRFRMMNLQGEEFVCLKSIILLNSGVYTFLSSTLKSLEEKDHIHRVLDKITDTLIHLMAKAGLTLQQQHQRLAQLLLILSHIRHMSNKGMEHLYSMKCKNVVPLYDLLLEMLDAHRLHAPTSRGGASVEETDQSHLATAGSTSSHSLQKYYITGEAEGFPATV
Procedure, shortened: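 Cells: HepG2, transiently transfected. Construct: GAL4-UAS reporter units regulated by exogenous NR-Gal4 chimeras. Time: 24 h. Detection: reporter mRNA by RT-PCR, capillary electrophoresis, fluorescence. Baseline: DMSO, upward fitting.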

[5] = molecular target: X-box-binding protein 1 (Homo sapiens) (UniProt P17861); test: ATG_Xbp1_CIS: Attagene CIS-FACTORIAL HepG2 Assay for human X-box Binding Protein 1 (XBP1) (AID 2282972); conditions: HepG2 XBP1 cis-element reporter, Attagene multiplex; actives raise or lower the signal
Chain of X-box-binding protein 1 (Homo sapiens) (P17861 whole entry, looked up): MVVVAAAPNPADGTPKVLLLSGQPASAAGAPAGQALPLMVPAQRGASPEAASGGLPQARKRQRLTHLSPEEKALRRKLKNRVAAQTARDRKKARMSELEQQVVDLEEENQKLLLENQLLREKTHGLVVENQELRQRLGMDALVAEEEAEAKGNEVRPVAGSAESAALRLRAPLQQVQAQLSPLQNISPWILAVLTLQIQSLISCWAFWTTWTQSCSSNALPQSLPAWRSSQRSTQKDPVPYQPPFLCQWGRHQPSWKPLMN
Procedure, shortened: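 HepG2, transient MRTU transfection (cis-promoter driven), 24 h compound exposure. Total RNA → oligo(dT) RT → PCR → 6-FAM labeling → HpaI cut → CE. Bidirectional fit vs DMSO.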

[6] = ATG_GAL4_TRANS: Attagene TRANS-FACTORIAL HepG2 Assay for GAL4 (Internal Marker) (AID 2282976; active = hit-call score of the fitted dose curve at least 0.9, where 1 is the maximum); conditions: HepG2 Attagene TRANS GAL4 internal marker reporter
Procedure, shortened: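 In transfected human HepG2 liver cells dosed 24 h, GAL4 reporter mRNA serves as a baseline marker. Detection by RT-PCR with fluorescent capillary electrophoresis, activity fitted upward relative to DMSO.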

[7] = ATG_M_06_TRANS: Attagene TRANS-FACTORIAL HepG2 Assay for M06 Transcription Factor (Internal Marker) (AID 2282983; active = hit-call score of the fitted dose curve at least 0.9, where 1 is the maximum); conditions: HepG2 Attagene TRANS M06 internal marker reporter
Procedure, shortened: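 Cells: HepG2, transient multi-reporter transfection. Exposure: 24 h. Detection: RT-PCR, 6-FAM labelling, HpaI digestion (2 h, 37 °C), capillary electrophoresis. Baseline: DMSO.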

[8] = ATG_M_32_TRANS: Attagene TRANS-FACTORIAL HepG2 Assay for M32 Transcription Factor (Internal Marker) (AID 2282984; active = hit-call score of the fitted dose curve at least 0.9, where 1 is the maximum); conditions: HepG2 Attagene TRANS M32 internal marker reporter
Procedure, shortened: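 Measures reporter mRNA induction in human HepG2 liver cells after 24 h chemical treatment. Transcripts from transiently transfected GAL4-UAS reporter units are amplified, fluorescently labelled and sized by capillary electrophoresis; gain of signal relative to DMSO.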

[9] = molecular target: Nuclear receptor subfamily 4 group A member 2 (Homo sapiens) (UniProt P43354); test: ATG_NURR1_TRANS: Attagene TRANS-FACTORIAL HepG2 Assay for human Nuclear Receptor Related Protein 1 (NURR1) (AID 2282985; active = hit-call score of the fitted dose curve at least 0.9, where 1 is the maximum); conditions: HepG2 Attagene TRANS reporter, mRNA readout
Chain of Nuclear receptor subfamily 4 group A member 2 (Homo sapiens) (P43354 whole entry, looked up, the tested form may be a part): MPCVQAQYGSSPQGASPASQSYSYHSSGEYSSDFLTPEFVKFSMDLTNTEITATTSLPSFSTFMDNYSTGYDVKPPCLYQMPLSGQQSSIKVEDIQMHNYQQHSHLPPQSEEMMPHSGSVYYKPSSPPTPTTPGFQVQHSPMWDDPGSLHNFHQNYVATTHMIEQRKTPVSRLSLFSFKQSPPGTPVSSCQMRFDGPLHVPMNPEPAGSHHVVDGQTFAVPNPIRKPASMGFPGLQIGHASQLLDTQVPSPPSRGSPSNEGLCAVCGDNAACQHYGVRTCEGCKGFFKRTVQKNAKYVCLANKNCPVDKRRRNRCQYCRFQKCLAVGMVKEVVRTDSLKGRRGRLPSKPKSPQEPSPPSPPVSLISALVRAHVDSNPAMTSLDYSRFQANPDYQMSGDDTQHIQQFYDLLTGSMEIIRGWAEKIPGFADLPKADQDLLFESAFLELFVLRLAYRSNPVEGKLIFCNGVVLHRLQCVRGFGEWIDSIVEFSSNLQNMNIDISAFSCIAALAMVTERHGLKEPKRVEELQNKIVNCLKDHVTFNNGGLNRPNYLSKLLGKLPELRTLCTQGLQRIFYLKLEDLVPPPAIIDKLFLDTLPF
Procedure, shortened: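 Transient transfection of HepG2, human liver cells, with multiple GAL4-UAS reporter transcription units. Cells dosed 24 h, RNA isolated, reverse-transcribed, PCR-amplified, FAM-labelled, HpaI-digested, sized by capillary electrophoresis. DMSO served as negative control.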

[10] = molecular target: Transcriptional activator Myb (Homo sapiens) (UniProt P10242); test: ATG_Myb_CIS: Attagene CIS-FACTORIAL HepG2 Assay for human Myeloblastosis (Myb) Proto-Oncogene Transcription Factor (AID 2282986); conditions: HepG2 Attagene CIS-FACTORIAL Myb reporter transcription; actives raise or lower the signal
Chain of Transcriptional activator Myb (Homo sapiens) (P10242 whole entry, looked up): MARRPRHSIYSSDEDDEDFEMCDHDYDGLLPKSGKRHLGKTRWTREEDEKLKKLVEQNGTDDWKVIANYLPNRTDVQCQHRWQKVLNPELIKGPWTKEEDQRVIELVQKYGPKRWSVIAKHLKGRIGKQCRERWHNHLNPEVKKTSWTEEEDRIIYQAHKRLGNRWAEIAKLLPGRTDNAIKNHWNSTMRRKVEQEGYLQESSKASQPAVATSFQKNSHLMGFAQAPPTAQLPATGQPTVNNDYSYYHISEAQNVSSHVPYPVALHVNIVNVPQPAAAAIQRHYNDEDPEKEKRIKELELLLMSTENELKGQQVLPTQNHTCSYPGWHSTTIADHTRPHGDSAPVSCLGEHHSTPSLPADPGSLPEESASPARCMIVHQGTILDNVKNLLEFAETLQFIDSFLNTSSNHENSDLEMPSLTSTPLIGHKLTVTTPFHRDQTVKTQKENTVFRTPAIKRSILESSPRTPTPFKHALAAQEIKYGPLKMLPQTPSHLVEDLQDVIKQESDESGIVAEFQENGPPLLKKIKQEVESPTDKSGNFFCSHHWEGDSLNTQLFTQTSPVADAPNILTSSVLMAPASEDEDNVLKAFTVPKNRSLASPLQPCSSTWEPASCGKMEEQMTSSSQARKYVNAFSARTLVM
Procedure, shortened: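 Reporter transcript levels, quantified by fluorescent RT-PCR and capillary electrophoresis, serve as the read-out. Transfected HepG2 cells carrying cis-promoter reporter units are dosed for 24 hours, and curves are fitted bidirectionally against DMSO controls.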

[11] = ATG_VDRE_CIS: Attagene CIS-FACTORIAL HepG2 Assay for human Vitamin D Receptor Element (VDRE) (AID 2282968); conditions: HepG2 VDRE cis-reporter transcription, actives raise or lower the signal
Procedure, shortened: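 Reporter mRNA induction, quantified by capillary electrophoresis of fluorescently labelled RT-PCR products, was read 24 h after dosing HepG2 cells carrying transiently transfected cis-regulated reporter units; gain or loss relative to DMSO.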

[12] = ATG_M_19_TRANS: Attagene TRANS-FACTORIAL HepG2 Assay for M19 Transcription Factor (Internal Marker) (AID 2282974; active = hit-call score of the fitted dose curve at least 0.9, where 1 is the maximum); conditions: HepG2 Attagene TRANS-FACTORIAL M19 internal marker reporter
Procedure, shortened: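 Fluorescence of 6-FAM-labelled reporter cDNA fragments, separated by capillary electrophoresis, served as the readout. These derived from HepG2 cells carrying transfected GAL4-UAS reporter units after 24 h dosing, with DMSO as negative control.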

[13] = molecular target: Hepatocyte nuclear factor 4-alpha (Homo sapiens) (UniProt P41235); test: ATG_HNF4a_TRANS: Attagene TRANS-FACTORIAL HepG2 Assay for human Hepatocyte Nuclear Factor 4 alpha (HNF4a) (AID 2282982; active = hit-call score of the fitted dose curve at least 0.9, where 1 is the maximum); conditions: HepG2 HNF4a transactivation reporter, mRNA readout
Chain of Hepatocyte nuclear factor 4-alpha (Homo sapiens) (P41235 whole entry, looked up, the tested form may be a part): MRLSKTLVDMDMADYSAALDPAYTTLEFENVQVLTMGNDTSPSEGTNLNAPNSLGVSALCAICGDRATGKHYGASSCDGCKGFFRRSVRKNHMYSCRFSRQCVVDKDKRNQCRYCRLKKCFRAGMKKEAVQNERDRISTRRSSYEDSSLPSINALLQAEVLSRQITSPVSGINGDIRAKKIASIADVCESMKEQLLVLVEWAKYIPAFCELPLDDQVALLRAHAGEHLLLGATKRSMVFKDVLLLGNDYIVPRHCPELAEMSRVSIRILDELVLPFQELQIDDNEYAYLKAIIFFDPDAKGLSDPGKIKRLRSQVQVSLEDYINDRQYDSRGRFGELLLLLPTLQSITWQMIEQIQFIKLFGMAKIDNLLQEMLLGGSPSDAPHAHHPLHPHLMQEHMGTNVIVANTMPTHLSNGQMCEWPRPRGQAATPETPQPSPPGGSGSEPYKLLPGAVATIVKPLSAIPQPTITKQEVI
Procedure, shortened: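 Readout is fluorescent reporter-transcript fragments resolved by capillary electrophoresis after RT-PCR from HepG2 cells dosed for 24 h. Cells carried transfected GAL4-UAS reporter constructs measuring exogenous NR-GAL4 chimera activity; DMSO served as baseline.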

[14] = molecular target: Steroid hormone receptor ERR1 (Homo sapiens) (UniProt P11474); test: ATG_ERRa_TRANS: Attagene TRANS-FACTORIAL HepG2 Assay for human Estrogen-Related Receptor alpha (ERRa) (AID 2282971; active = hit-call score of the fitted dose curve at least 0.9, where 1 is the maximum); conditions: HepG2 Attagene TRANS reporter, ERRa transactivation
Procedure, shortened: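 Reporter transcripts from ERRa-Gal4 chimera activity measured in transiently transfected human HepG2 cells 24 hours after dosing, using RT-PCR with 6-FAM primer extension, HpaI digestion and capillary electrophoresis; DMSO is baseline.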

[15] = molecular target: Glucocorticoid receptor (Homo sapiens) (UniProt P04150); test: ATG_GR_TRANS: Attagene TRANS-FACTORIAL HepG2 Assay for human Glucocorticoid Receptor (GR) (AID 2282978; active = hit-call score of the fitted dose curve at least 0.9, where 1 is the maximum;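 note: activators score as hits since higher reporter transcript over DMSO is fitted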); conditions: HepG2 Attagene TRANS GR reporter, mRNA transcription
Chain of Glucocorticoid receptor (Homo sapiens) (P04150 whole entry, looked up, the tested form may be a part): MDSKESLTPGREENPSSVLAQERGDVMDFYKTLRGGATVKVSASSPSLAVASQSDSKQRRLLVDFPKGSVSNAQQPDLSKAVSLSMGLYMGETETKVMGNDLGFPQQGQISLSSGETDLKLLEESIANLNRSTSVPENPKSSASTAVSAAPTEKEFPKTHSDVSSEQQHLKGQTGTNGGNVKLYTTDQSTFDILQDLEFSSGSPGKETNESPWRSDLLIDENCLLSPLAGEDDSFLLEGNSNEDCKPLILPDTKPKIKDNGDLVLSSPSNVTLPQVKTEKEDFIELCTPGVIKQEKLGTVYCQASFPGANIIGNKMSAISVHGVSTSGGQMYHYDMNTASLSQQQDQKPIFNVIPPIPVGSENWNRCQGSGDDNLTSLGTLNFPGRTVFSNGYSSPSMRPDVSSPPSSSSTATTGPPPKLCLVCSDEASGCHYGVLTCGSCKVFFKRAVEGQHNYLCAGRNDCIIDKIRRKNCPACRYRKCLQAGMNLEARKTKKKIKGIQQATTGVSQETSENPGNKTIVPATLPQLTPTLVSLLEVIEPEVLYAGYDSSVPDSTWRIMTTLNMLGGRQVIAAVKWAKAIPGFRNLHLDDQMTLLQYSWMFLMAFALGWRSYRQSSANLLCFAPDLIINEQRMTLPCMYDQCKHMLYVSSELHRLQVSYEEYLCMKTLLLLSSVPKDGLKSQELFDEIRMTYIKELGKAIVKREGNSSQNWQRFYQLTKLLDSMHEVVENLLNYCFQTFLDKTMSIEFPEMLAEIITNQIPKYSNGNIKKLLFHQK
Procedure, shortened: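 Fluorescent capillary-electrophoresis quantitation of reporter mRNA is the readout, taken 24 h after dosing human HepG2 cells carrying transiently transfected GAL4-UAS reporter units activated by chimeric NR-GAL4 fusions; activity scored as induction over DMSO.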

[16] = molecular target: Bile acid receptor (Homo sapiens) (UniProt Q96RI1); test: ATG_FXR_TRANS: Attagene TRANS-FACTORIAL HepG2 Assay for Farnesoid X Receptor (FXR) (AID 2282979; active = hit-call score of the fitted dose curve at least 0.9, where 1 is the maximum;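 note: hits raise reporter mRNA above DMSO so AC50 marks FXR activation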); conditions: HepG2 Attagene TRANS FXR-GAL4 reporter transcription
Procedure, shortened: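 Reporter transcripts from transfected HepG2 cells were measured 24 h after dosing, using RT-PCR with capillary electrophoresis of 6-FAM-labelled fragments. The read-out reflects activity of exogenous FXR-Gal4 chimera on GAL4-UAS units, with induction relative to DMSO.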

[17] = molecular target: Oxysterols receptor LXR-beta (Homo sapiens) (UniProt P55055); test: ATG_LXRb_TRANS: Attagene TRANS-FACTORIAL HepG2 Assay for human Liver X Receptor beta (LXRb) (AID 2282981; active = hit-call score of the fitted dose curve at least 0.9, where 1 is the maximum); conditions: HepG2 Attagene TRANS GAL4-LXRb reporter, mRNA
Chain of Oxysterols receptor LXR-beta (Homo sapiens) (P55055 whole entry, looked up, the tested form may be a part): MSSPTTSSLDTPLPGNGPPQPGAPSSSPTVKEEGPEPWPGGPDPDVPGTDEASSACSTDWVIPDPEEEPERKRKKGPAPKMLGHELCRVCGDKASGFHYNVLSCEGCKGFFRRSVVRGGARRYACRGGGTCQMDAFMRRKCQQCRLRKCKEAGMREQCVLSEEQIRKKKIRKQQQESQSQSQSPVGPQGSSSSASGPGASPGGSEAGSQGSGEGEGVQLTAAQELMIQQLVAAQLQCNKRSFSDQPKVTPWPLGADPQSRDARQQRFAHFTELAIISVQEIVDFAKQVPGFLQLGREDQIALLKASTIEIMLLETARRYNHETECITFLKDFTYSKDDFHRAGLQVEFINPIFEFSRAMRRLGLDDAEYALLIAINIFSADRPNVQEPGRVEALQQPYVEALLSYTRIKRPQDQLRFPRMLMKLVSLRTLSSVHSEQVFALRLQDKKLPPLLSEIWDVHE
Procedure, shortened: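 Transient transfection HepG2 (multiplexed RTUs, GAL4-UAS); NR-Gal4 chimera; 24 h exposure; RNA → RT-PCR → 6-FAM primer extension → HpaI → CE; increase vs DMSO.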

[18] = molecular target: Nuclear receptor subfamily 1 group I member 3 (Homo sapiens) (UniProt Q14994); test: ATG_CAR_TRANS: Attagene TRANS-FACTORIAL HepG2 Assay for human Constitutive Androstane Receptor (CAR) (AID 2282969; active = hit-call score of the fitted dose curve at least 0.9, where 1 is the maximum;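 note: activators raise reporter mRNA above DMSO so AC50 marks induction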); conditions: HepG2 Attagene TRANS-FACTORIAL CAR reporter
Chain of Nuclear receptor subfamily 1 group I member 3 (Homo sapiens) (Q14994 whole entry, looked up, the tested form may be a part): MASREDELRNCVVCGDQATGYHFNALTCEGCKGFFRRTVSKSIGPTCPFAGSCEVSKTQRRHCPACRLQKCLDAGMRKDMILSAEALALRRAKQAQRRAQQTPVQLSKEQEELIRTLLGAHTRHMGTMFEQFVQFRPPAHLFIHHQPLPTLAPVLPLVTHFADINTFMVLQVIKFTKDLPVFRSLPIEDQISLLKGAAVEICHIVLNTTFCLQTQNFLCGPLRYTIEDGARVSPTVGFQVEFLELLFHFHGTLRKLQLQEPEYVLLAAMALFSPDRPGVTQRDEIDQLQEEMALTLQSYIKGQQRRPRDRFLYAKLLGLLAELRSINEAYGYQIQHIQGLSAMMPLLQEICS
Procedure, shortened: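 Readout is reporter mRNA induction, quantified by fluorescent primer extension and capillary electrophoresis after RT-PCR. Cells were HepG2 transiently carrying chimeric NR-Gal4 constructs with GAL4-UAS reporters, treated for 24 h; activity scored upward from DMSO.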

[19] = molecular target: Oxysterols receptor LXR-alpha (Homo sapiens) (UniProt Q13133); test: ATG_LXRa_TRANS: Attagene TRANS-FACTORIAL HepG2 Assay for human Liver X Receptor alpha (LXRa) (AID 2282980; active = hit-call score of the fitted dose curve at least 0.9, where 1 is the maximum); conditions: HepG2 Attagene TRANS reporter, LXRa transactivation
Chain of Oxysterols receptor LXR-alpha (Homo sapiens) (Q13133 whole entry, looked up, the tested form may be a part): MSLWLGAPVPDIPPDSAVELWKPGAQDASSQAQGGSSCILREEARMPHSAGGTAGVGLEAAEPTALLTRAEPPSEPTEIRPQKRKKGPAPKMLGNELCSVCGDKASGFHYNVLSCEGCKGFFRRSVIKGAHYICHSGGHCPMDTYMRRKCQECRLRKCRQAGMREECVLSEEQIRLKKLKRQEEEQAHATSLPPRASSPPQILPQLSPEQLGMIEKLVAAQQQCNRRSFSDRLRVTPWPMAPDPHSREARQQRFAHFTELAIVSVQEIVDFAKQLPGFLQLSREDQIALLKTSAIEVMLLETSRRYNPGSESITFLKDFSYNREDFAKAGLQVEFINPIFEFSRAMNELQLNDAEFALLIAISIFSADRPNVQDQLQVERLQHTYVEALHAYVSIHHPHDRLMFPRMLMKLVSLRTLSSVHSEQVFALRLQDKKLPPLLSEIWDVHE
Procedure, shortened: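 Chemical-induced reporter mRNA measured by RT-PCR with fluorescent labelling and capillary electrophoresis after 24 h dosing of transiently transfected HepG2 cells expressing exogenous NR-Gal4 chimeras; increases scored against DMSO baseline.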

[20] = molecular target: Estrogen-related receptor gamma (Homo sapiens) (UniProt P62508); test: ATG_ERRg_TRANS: Attagene TRANS-FACTORIAL HepG2 Assay for human Estrogen-Related Receptor gamma (ERRg) (AID 2282977; active = hit-call score of the fitted dose curve at least 0.9, where 1 is the maximum); conditions: HepG2 Attagene TRANS reporter, ERRg transactivation
Procedure, shortened: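 HepG2 cells transiently transfected with multiplexed GAL4-UAS reporter units driven by chimeric NR-Gal4 proteins; 24 h exposure. Reporter mRNA quantified by RT-PCR, fluorescent labelling, HpaI digestion and capillary electrophoresis; gain of signal vs DMSO.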

Measured: AC50

CC(=O)C(C)=CC1C(C)=CCCC1(C)C (configuration not stated)
active: [4] 29.8 µM
inactive: [1] | [2] | [3] | [5] | [6] | [7] | [8] | [9] | [10]

CCCCOC(=O)CCCCCCCCC(=O)OCCCC
inactive: [2] | [3] | [11] | [4] | [5] | [12] | [6] | [13] | [10]
active: [1] 146 µM

CCCCCCCCCCC
inactive: [1] | [2] | [3] | [14] | [5] | [12] | [6] | [15] | [13] | [7] | [10]

CC1(C)CC(N=C=O)CC(C)(CN=C=O)C1 (configuration not stated)
inactive: [1] | [2] | [3] | [11] | [5] | [16] | [17] | [7] | [8] | [9] | [10]

Nc1ccc2c(c1)C(=O)c1ccccc1C2=O
inactive: [1] | [2] | [3] | [18] | [5] | [17] | [7] | [9] | [10]

O=c1c(O)c(-c2ccc(O)c(O)c2)oc2cc(O)cc(O)c12
active: [4] 14.9 µM
not listed: [6] | [7] | [13] | [14] | [15] | [16] | [20]
inactive: all other assays above

Cc1cc(=O)[nH]c(=S)[nH]1
inactive: [1] | [2] | [3] | [11] | [5] | [16] | [13] | [7] | [9] | [10]

CC1=C(/C=C/C(C)=C/C=C/C(C)=C/CO)C(C)(C)CCC1
inactive: [2] | [3] | [5] | [6] | [17] | [7] | [8] | [10]
active: [1] 25.9 µM | [11] 1.85 µM | [4] 4.28 µM | [9] 2.86 µM

CC(C)c1ccc(C(=O)N=C(N)N)cc1S(C)(=O)=O
inactive: [1] | [2] | [3] | [11] | [5] | [15] | [17] | [7] | [8] | [10]
active: [4] 68.6 µM

NCC1(Cc2noc(=O)[nH]2)CCCCC1
inactive: [1] | [3] | [11] | [18] | [5] | [6] | [19] | [7] | [9] | [10]

Reference: PubChem BioAssay (EPA / NIEHS)
